{"source": "PubChem BioAssay AID1845227", "about": "(National Center for Advancing Translational Sciences (NCATS), 2023)", "note": "Records with an inconclusive call do not appear. A call without a number means that no potency is given here. Calls of active or inactive are those of the source. The call rests on the fitted dose curve; in most records, active means well fitted inhibition curve with a large enough effect; inconclusive means small, poorly fitted or top-dose-only effect; inactive means no such curve, though single readings can be large or run the other way. Potency means the concentration at half of the fitted maximal effect."}
{"target": "Luciferin 4-monooxygenase (Photinus pyralis) (UniProt P08659)", "assay": "Confirmatory firefly luciferase (FLuc) qHTS assay for identification of artifact compounds", "conditions": "purified FLuc enzyme, luminescence, 5 min; series mostly up to 38.9 µM", "description": "PI: Alexander Tropsha Ph.D. UNC Eshelman School of Pharmacy University of North Carolina, Chapel Hill, North Carolina Hits from high-throughput screening (HTS) of chemical libraries are often false positives due to their interference with the assay detection technology. In response to this problem, we generated the largest publicly available library of chemical liabilities and developed a free webtool to predict HTS artifacts, both of which are described herein. More specifically, we generated, curated, and integrated HTS datasets for thiol reactivity, redox activity, and luciferase (firefly and nano) activity. Using these curated datasets, we developed and validated several Quantitative Structure-Interference Relationship (QSIR) models to predict nuisance behavior. […] These models were employed for virtual profiling of the National Center for Advancing Translational Science's (NCATS) in-house library, and 256 compounds for each assay were selected for the experimental validation of nuisance behavior. The BA for these external predictions ranged from 58 to 78% for compounds within the applicability domains of the models. […] The models developed in this study, along with aggregation models previously developed by our group (SCAM Detective) were implemented in \"Liability Predictor,\" an online tool which may be used as part of chemical library design or for triaging HTS hits. Both the models and the curated datasets are publicly available at https://liability.mml.unc.edu/.\nPROTOCOL TABLE SEQUENCE No. (e.g., 1, 2, 3, etc.); […] (e.g., Cells, Incubation, Reagent, etc.); VALUE; DESCRIPTION. 1; Reagent; 3 uL; Luciferase substrate mixture. 2; Compounds and control; 16 nL; Kalypsis pin tool (Wako USA) equipped with a 1536-well pin head. 3; Incubation; 15 min. 4; Reagent; 1 uL; Luciferase enzyme. 5; Incubation; 5 min. 6; Detection; Luminescence, ViewLux microplate reader. NOTES (numbers refer to Sequence numbers above) 1. 3 uL of luciferase substrate mixture containing D-luciferin and ATP (final concentrations of 10 uM and 10 uM, respectively) in assay buffer (10 mM Mg-acetate, 0.01% Tween-20, 0.05% bovine serum albumin, 50 mM Tris acetate, pH 7.6) was dispensed into all wells of a 1536-well assay plate (solid-bottom white plate; Greiner Bio One, Monroe, NC). 2. A Wako Pin-tool (Wako Automation, Richmond, VA) was used to transfer 16 nL of compounds (consisting of 7-plates in qHTS format, final concentration range 18.3 nM to 114 uM) or control PTC124 (final concentration range 1.22 nM to 40 uM). 3. 15 min. incubation at room temperature protected from light. 4. 1 uL of luciferase enzyme (final concentration 10 nM, Photinus pyralis luciferase) or buffer was dispensed for a final assay volume of 4 uL. 5. Plates were centrifuged (121xg, 15 seconds) and incubated for 5 minutes. 6. Samples were read for luminescence on a ViewLux CCD imager (PerkinElmer). Data were normalized to no-enzyme (0% activity) and no-inhibitor (DMSO; 100%) controls and the resulting percent inhibition data were fitted to a 4-parameter Hill equation using NCATS in-house software."}
{"smiles": "CN(C)[C@@H]1C(=O)C(C(N)=O)=C(O)[C@@]2(O)C(=O)C3=C(O)c4c(O)ccc(Cl)c4[C@@](C)(O)[C@H]3C[C@@H]12", "Potency": "inactive"}
{"smiles": "CC(=O)OCC(=O)[C@H]1CC[C@H]2[C@@H]3CC[C@H]4C[C@H](O)CC[C@]4(C)[C@H]3C(=O)C[C@]12C", "Potency": "inactive"}
{"smiles": "COC(=O)[C@]1(C)CC[C@@]2(C)CC[C@@]3(C)C4=CC=C5C(=CC(=O)C(O)=C5C)[C@@]4(C)CC[C@@]3(C)C2C1", "note": "(stereo not given in full)", "Potency": "inactive"}
{"smiles": "C[C@@]12CCC(OS(=O)(=O)O)C[C@@H]1CCC1C2CC[C@]2(C)C(=O)CCC12", "note": "(stereo not given in full)", "Potency": "inactive"}
{"smiles": "O=C(O)c1cc[c]([Hg][S]c2ncnc3nc[nH]c23)cc1", "Potency": "12.2 µM (active)"}
